# Source: PubChem BioAssay (several laboratories)
# PG9 Ab binder: PG9 antibody binding by small molecule; TR-FRET gp120-PG9 antibody binding; inhibition, % at 6.7 µM; 360,000 tested, 0.43% active; in the data active means inhibition above about 8.5%
# ABCB6 inh MLPCN: inhibitors of human ABC transporter ABCB6. K562-ABCB6 porphyrin accumulation, flow cytometry, 1 h; stronger effect = lower value. fluorescence ratio to DMSO, % at 10 µM. AID 602162. 360,000 tested, 0.19% active;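 active means fluorescence ratio to DMSO below 75%, the collection mean minus 3 SD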;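 further: signal is porphyrin accumulated inside mitochondria; lower ratio means ABCB6 inhibition with less porphyrin fluorescence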
# Target sequence (Q9NP58 whole entry, looked up): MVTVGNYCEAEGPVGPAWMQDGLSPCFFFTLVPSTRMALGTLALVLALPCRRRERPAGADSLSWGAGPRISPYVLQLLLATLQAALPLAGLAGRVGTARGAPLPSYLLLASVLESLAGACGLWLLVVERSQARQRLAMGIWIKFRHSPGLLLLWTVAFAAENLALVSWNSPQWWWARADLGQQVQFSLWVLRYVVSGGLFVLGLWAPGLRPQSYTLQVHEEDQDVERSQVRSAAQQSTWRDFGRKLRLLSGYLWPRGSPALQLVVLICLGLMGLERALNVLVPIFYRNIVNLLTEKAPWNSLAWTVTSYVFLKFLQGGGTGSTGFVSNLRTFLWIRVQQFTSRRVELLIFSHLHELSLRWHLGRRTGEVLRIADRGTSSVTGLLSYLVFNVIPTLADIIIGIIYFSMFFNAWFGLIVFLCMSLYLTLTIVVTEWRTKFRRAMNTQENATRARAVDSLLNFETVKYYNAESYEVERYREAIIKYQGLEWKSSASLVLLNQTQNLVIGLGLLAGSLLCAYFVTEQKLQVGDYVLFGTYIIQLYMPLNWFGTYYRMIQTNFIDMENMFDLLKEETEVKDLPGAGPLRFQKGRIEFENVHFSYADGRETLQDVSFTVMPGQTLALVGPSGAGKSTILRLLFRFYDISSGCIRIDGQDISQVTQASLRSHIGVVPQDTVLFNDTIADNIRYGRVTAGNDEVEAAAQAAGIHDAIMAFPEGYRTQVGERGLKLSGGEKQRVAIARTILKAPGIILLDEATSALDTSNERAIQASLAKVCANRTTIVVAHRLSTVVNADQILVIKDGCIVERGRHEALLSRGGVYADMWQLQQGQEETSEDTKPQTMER
# rCAG RNA binder: molecules binding r(CAG) RNA repeats; 370,000 tested, 1.3% active; AID 651821; inhibition, % at 3 µM; r(CAG) RNA repeat, TO-PRO-1 dye displacement fluorescence;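 active means inhibition above the plate cutoff, the mean of all test compounds on that plate plus 3 SD, cut at about 35% in these data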;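 further: higher means more dye released from RNA so lower well fluorescence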
# Granule exo inh: blocks lytic granule exocytosis; TALL-104 LAMP-1 surface exposure, flow cytometry; cells stimulated with thapsigargin and PMA; inhibition, % at 10 µM; 360,000 tested, 0.66% active; AID 651702;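 active means inhibition above about 55%, limit read from the data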
# Granule exo CP1: lytic granule exocytosis inhibition; shares compounds with Granule exo inh; TALL-104 cells, LAMP-1 externalization, flow cytometry; stimulated with PMA plus thapsigargin; inhibition, % at 10 µM; 1,500 tested, 11% active; in the data active means inhibition above about 60%
# A number is an active result; 0 = inactive; - = no result shown. An excerpt weighted towards active compounds, which were near 2.5% of everything screened.
SMILES,PG9 Ab binder,ABCB6 inh MLPCN,rCAG RNA binder,Granule exo inh,Granule exo CP1
CSc1nc(-c2ccccc2)c(C#N)c(=O)n1C,0,0,0,0,-
Cc1oc(=O)c(NC(=O)c2cccc(Cl)c2)cc1C(=O)c1ccccc1,0,0,0,97,0
CCn1c2ccccc2c2cc(NC(=O)COC(=O)c3cccc(F)c3F)ccc21,-,-,0,-,-
COc1ccc(F)cc1-c1cc(C(=O)NCc2ccc(C(F)(F)F)cc2)[nH]n1,0,0,0,73,0
Cc1nc(SCc2nc3ccccc3[nH]2)c2oc3cc(Br)ccc3c2n1,0,0,0,0,-
COc1cccc(CN(C)CC2CCCN(CCc3ccccc3C)C2)c1 (configuration not stated),0,0,0,57,0
O=C1CC(SC2=NCCS2)C(=O)N1c1cccc(Cl)c1Cl (configuration not stated),0,0,0,0,-
COc1ccccc1NC(=O)CSc1nnc(-c2ccc(C)cc2)o1,0,0,0,0,-
O=C(NC(=S)Nc1cc(C(F)(F)F)ccc1Cl)c1ccccc1,0,0,0,0,-
COc1ccc(-n2nnnc2S(=O)(=O)CC(=O)N2CCCCC2)cc1,0,0,0,60,0
CCOc1cc(S(=O)(=O)n2cc(-c3ccc(F)cc3)c(N)n2)cc(OCC)c1OCC,0,0,0,0,-
Cc1ccc(NC(=O)CC2SC3=NCCCN3C2=O)c(C)c1 (configuration not stated),0,0,0,67,0
COc1ccc(OC)c(N(CC(=O)NCCSCc2ccco2)S(=O)(=O)c2ccccc2)c1,0,0,0,85,0
Cc1ccc2c3c(cccc13)-c1ccccc1C2=O,0,0,0,97,77
O=C(NC1CCCC1)C(c1ccc(F)cc1)N(C(=O)c1csnn1)C1CC1 (configuration not stated),0,0,0,0,-
CN(C(=O)c1cc(COc2ccc(F)cc2Cl)on1)C1CCCc2ccccc21 (configuration not stated),0,0,0,57,0
COc1cc(NC(=O)Cn2c(=O)n(-c3cccc(C)c3)c(=O)c3c(C)c(C)sc32)cc(OC)c1,0,0,0,0,-
COCCCn1c(=O)c2ccccc2n(CC(=O)NC2CCCCC2)c1=O,0,0,0,0,-
NC(=O)c1cnccc1C=Cc1ccccc1,0,0,0,64.2,0
COC(=O)c1c(NC(=O)C2CC2)sc(C(=O)Nc2ccccc2)c1C,0,0,0,75,0
CC(C)(C)c1cc(NCc2ccccn2)n2ncc(-c3ccc(Cl)cc3)c2n1,0,0,0,0,-
COc1cccc(C2c3[nH]c4ccccc4c3C[C@H]3C(=O)N(c4ccccc4C(=O)N4CCCC4C(=O)O)C(=O)N23)c1 (some centres not stated),0,0,0,0,-
CCOC(=O)C1(CCOc2ccccc2)CCN(Cc2ccc(O)c(OCC)c2)CC1,0,0,0,81,0
CCCCN(CCCNC(=O)CN1C(=O)COc2ccc(S(=O)(=O)N3CCC(C)CC3)cc21)Cc1ccccc1,0,0,0,60,0
Cc1ccn2cc(-c3ccc(NC(=O)c4ccco4)cc3)nc2c1,0,0,0,85,0
SMILES,PG9 Ab binder,ABCB6 inh MLPCN,rCAG RNA binder,Granule exo inh,Granule exo CP1
O=C(CN(Cc1ccc(Br)cc1)S(=O)(=O)c1ccccc1)NCc1cccnc1,0,0,0,0,-
Clc1ccc(C2Nc3cccc4cccc(c34)N2)c(Cl)c1,0,0,0,74,0
O=C(C=Cc1cccs1)c1ccc(Cl)s1,0,0,0,0,-
CCOC(=O)C1(Cc2ccccc2)CCN(Cc2cc(OC)c3c(c2)OCO3)CC1,0,0,0,60,0
CCOC(=O)CSc1nc2cc3c(cc2cc1C#N)OCCO3,0,0,0,0,-
O=C(NC1CCC1)c1ccc(C#Cc2cccc(F)c2)nc1,-,-,0,-,-
COc1ccc(CN(C)C(c2ccccc2)c2nnnn2-c2ccccc2C)c(OC)c1C (configuration not stated),0,0,0,0,-
O=c1oc(-c2cccc(Cl)c2)nc2c1cnn2-c1ccccc1,0,0,0,0,-
N#Cc1nc(COc2ccccc2Cl)oc1NCc1ccco1,0,0,0,56,0
COc1ccc(NC(=O)COc2ccc3c(C)cc(=O)oc3c2)cc1S(=O)(=O)N1CCCCC1,0,0,0,0,-
CC(=O)Nc1ccc(NC(=O)CSc2nc(=O)n(Cc3ccncc3)c3c2CCC3)cc1,0,0,0,0,-
COc1ccc2nc3cc(Cl)ccc3c(Nc3cc(C(C)C)c(O)cc3C)c2c1,0,0,0,62,0
COc1ccccc1NC(=O)c1ccccc1Oc1ccccc1,0,0,0,67.5,0
COc1cc(/C=C(\C#N)C(=O)Nc2cccc(C(=O)O)c2)ccc1OCc1ccc(C)cc1,0,0,0,0,-
CN(Cc1ccccc1OCCO)CC1CCCN(CCc2ccc(Cl)cc2)C1 (configuration not stated),0,0,0,58,0
CCCCCCCCC(c1nc2ccccc2[nH]1)N1CCN=C1c1cc2ccccc2[nH]1 (configuration not stated),0,0,0,76,0
Cc1ccc(NC(=O)CSc2nnc3ccccn23)cc1S(=O)(=O)N1CCOCC1,0,0,0,81,0
COc1ccccc1C(=O)Nc1cccc2cccnc12,0,0,0,56.1,0
COC(=O)c1sc(SC)c(S(=O)(=O)C(C)C)c1N,0,0,0,0,-
CCCc1ccc(S(=O)(=O)N(C)S(=O)(=O)c2ccc(F)cc2)cc1,0,0,0,70,0
CCOC(=O)c1nnc(-c2ccc(C)cc2)nc1Oc1ccccc1Cl,0,0,0,67,0
CCn1cc(CN2CCc3c([nH]c4ccccc34)C2c2cccc(OC)c2OC)c(C)n1 (configuration not stated),0,0,0,59,0
COC(=O)C1=C(C)N(Cc2cccc(C(F)(F)F)c2)C(=NCc2ccccc2C(F)(F)F)NC1c1ccc(Cl)cc1 (configuration not stated),0,-,0,-,-
COC(=O)N1[C@H](C)C=C[C@]1(Cc1ccccc1)C(=O)OC,0,0,0,57,0
O=C(NNC(=O)c1ccc2ccccc2c1)c1cccc(Br)c1,0,0,0,0,-
SMILES,PG9 Ab binder,ABCB6 inh MLPCN,rCAG RNA binder,Granule exo inh,Granule exo CP1
Cc1cc(C)c2sc(N(CCCN(C)C)C(=O)c3ccc(S(=O)(=O)N4CCc5ccccc5C4)cc3)nc2c1,-,0,-,56,63
CC(=O)N1CCN(S(=O)(=O)c2cccc(C(=O)NCc3ccc(F)cc3)c2)CC1,0,0,0,0,-
COC(=O)[C@]12C[C@H](CC(=O)N3CCCC3)C(=O)N(Cc3ccccc3)C1=C[C@H](C1CCCC1)O[C@@H]2C,0,-,0,-,-
COc1ccc(NC(=O)Nc2nnc(C(C)(C)C)s2)cc1,0,0,0,0,-
Cc1ccc2cc(/C=C(\C#N)C(N)=O)c(N3CCCCC3)nc2c1,0,0,0,0,-
Cc1c(C)c2ccc(OCC(=O)N[C@@H](Cc3ccccc3)C(=O)O)cc2oc1=O,0,0,0,0,-
CCN(CC(=O)Nc1c(F)cccc1F)C(=O)c1ccc(N2CCCC2=O)cc1,0,0,0,0,-
O=C(CSc1nc2ccccc2n1CCc1ccccc1)N1CCOCC1,0,0,0,0,-
OCC1(CCc2ccccc2)CCN(C/C=C/c2ccccc2)CC1,0,0,0,57,0
